Assay outcomes: PubChem, National Center for Advancing Translational Sciences (NCATS)
Only some compounds are listed: those with a hit (about 19% of all), similar ones and a draw of the others.
HT1080 IDH1KD tx – qHTS for induction of synthetic lethality in tumor cells producing 2HG: qHTS for the HT-1080-IDH1KD cell line; HT-1080 IDH1 knockdown viability, ATP luminescence, 48 h; Potency, µM (top dose mostly 46.1 µM), actives largely listed as cytotoxic; 360,000 tested, 2% active; AID 686971, 2013
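In this qHTS, HT-1080 cells depleted of IDH1 are exposed for 48 h at 37 °C to compound titrations. Toxicity is scored from CellTiter-Glo luminescence, with DMSO as full viability and medium alone as none.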
KB-3-1 cytotox – qHTS assay for MDR1-selective chemotherapeutics: Primary screen using the parental adenocarcinoma cell KB-3-1; KB-3-1 viability, CellTiter-Glo ATP luminescence, 72 h; Potency, µM (top dose mostly 46.1 µM), most hits filed as cytotoxic; 400,000 tested, 1.4% active; also: nearly all actives have a fitted effect of over 60% in size
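Multi-concentration cytotoxicity screen in KB-3-1 cells grown in DMEM lacking phenol red with 10% FBS. After 72 h at 37 °C with compound, ATP-dependent luminescence was recorded.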
DT40 TDP1 CPT – qHTS for Inhibitors of human tyrosyl-DNA phosphodiesterase 1 (TDP1): qHTS in cells in presence of CPT; chicken DT40 Tdp1-/-;hTDP1 cells + 20 nM CPT, ATP luminescence, 48 h; Potency, µM (titrated, usually from 46.2 µM), most hits filed as inhibitors; 420,000 tested, 12% active; also: nearly all actives have a fitted effect of over 55% in size
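Chicken DT40 Tdp1-/- cells complemented with human TDP1, 400 cells/well, exposed to compounds plus 20 nM camptothecin for at least 48 h at 37 C; viability read as ATP content by CellTiter-Glo luminescence.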
HT1080-NT tox – qHTS for induction of synthetic lethality in tumor cells producing 2HG: qHTS for the HT-1080-NT fibrosarcoma cell line | HT-1080-NT fibrosarcoma viability, CellTiter-Glo ATP luminescence, 48 h | Potency, µM (titrated, usually from 46.1 µM), hits mostly cytotoxic | AID 686970, 2013 | 360,000 tested, 1.6% active;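 also: NT is the 2HG producing partner of a matched IDH1 knockdown line; nearly all actives have a fitted effect of over 55% in size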
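HT-1080-NT fibrosarcoma cells (2HG-overproducing), 750 cells/well in RPMI with 5% FBS, dosed after 2 h and incubated 48 h at 37C. CellTiter-Glo luminescence normalized to DMSO and no-cell wells; concentration-response curves fitted and classed.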
DT40 TDP1 no CPT – qHTS for Inhibitors of human tyrosyl-DNA phosphodiesterase 1 (TDP1): qHTS in cells in absence of CPT | DT40 Tdp1-/- hTDP1 cells, no CPT, ATP luminescence, 48 h | Potency, µM (series often up to 46.2 µM), usual class: inhibitors | 420,000 tested, 15% active; also: nearly all actives have a fitted effect of over 55% in size
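Chicken DT40 Tdp1-/- cells stably complemented with human TDP1 were seeded at 400 cells/well with DMSO in place of 20 nM camptothecin. After compound pinning, cells grew at least 48 hr at 37 °C; viability read by CellTiter-Glo luminescence.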
KB-V1 MDR tox – qHTS assay for MDR1-selective chemotherapeutics: Primary screen using the drug-selected MDR subline cells KB-V1; KB-V1 MDR cells viability, CellTiter-Glo, 72 h; Potency, µM (series often up to 46.1 µM), actives largely listed as cytotoxic; 400,000 tested, 3.4% active; AID 1347076, 2019; also: nearly all actives have a fitted effect of over 60% in size
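Luminescent ATP read-out (CellTiter-Glo, 10 min) measures survival of drug-selected KB-V1 MDR cells after 72 h, 37 degrees C compound exposure. Medium: phenol-red-free DMEM, 10% FBS. Values from fitted concentration-response curves.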
Large screens that a line does not name were inactive; ! = not confirmed by another sample. Calls follow the shape of the dose curve; as a rule, active = well fitted curve in the direction sought with a large enough effect; inconclusive = small, poorly fitted or top-dose-only effect, or another doubt; inactive = no such curve, though single readings can be large; an effect the other way counts as inactive or inconclusive.

Nc1c(C(=O)NCc2ccco2)c2nc3ccccc3nc2n1Cc1ccccc1	DT40 TDP1 CPT 16µM, DT40 TDP1 no CPT 26µM
Nc1c(C(=O)NCc2ccco2)c2nc3ccccc3nc2n1Cc1ccc(F)cc1	HT1080 IDH1KD tx inconclusive, DT40 TDP1 CPT 15µM, HT1080-NT tox 16µM, DT40 TDP1 no CPT inconclusive
CC(=O)C1CCC2C3CCC4CC(O)CCC4(C)C3C(=O)CC12C (stereo not given)	none
CNCC/C=C/c1cccnc1	none (no result: HT1080 IDH1KD tx, KB-3-1 cytotox, HT1080-NT tox, KB-V1 MDR tox)
O=C1NC(=O)C2(Cc3c(nc4ccccn4c3=O)N3CCCCCC32)C(=O)N1Cc1ccccc1 (stereo not given)	DT40 TDP1 CPT 21µM, DT40 TDP1 no CPT 23µM, KB-V1 MDR tox inconclusive
O=C1NC(=O)C2(CCN(c3ccccc3)CC2)C(=O)N1	none
O=C(Nc1cccc(F)c1)N1CC2(CCNCC2)C1	DT40 TDP1 CPT 8.2µM, DT40 TDP1 no CPT 8.2µM (no result: HT1080 IDH1KD tx, KB-3-1 cytotox, HT1080-NT tox, KB-V1 MDR tox)
CC(C)c1ccc(NC(=O)CN2C(=O)CN=C(c3ccccc3)c3ccccc32)cc1	DT40 TDP1 no CPT inconclusive (no result: HT1080 IDH1KD tx, HT1080-NT tox)
CC(C)(C)C(=O)OC1=CN(Cc2ccccc2)S(=O)(=O)c2ccccc21	DT40 TDP1 no CPT inconclusive (no result: HT1080 IDH1KD tx, HT1080-NT tox)
CCN(CC)c1ccc(C=NN2CCCCCC2)cc1	DT40 TDP1 CPT inconclusive, DT40 TDP1 no CPT inconclusive
Cc1ccc(-c2n[nH]c(=S)n2-c2ccccc2)cc1	KB-3-1 cytotox inconclusive, DT40 TDP1 CPT 14.1µM!, DT40 TDP1 no CPT inconclusive
O=C1NC(=O)[C@]2(Cc3ccccc3N3CCN(c4ccccc4)CC32)C(=O)N1Cc1ccccc1 (stereo not given in full)	DT40 TDP1 CPT 21µM, DT40 TDP1 no CPT 23µM
C=CCN=c1sc(C(=O)OC)cc(=O)n1CC=C	HT1080 IDH1KD tx inconclusive, DT40 TDP1 CPT 14.6µM
O=C(Nc1ccc(Br)cc1)c1ccc(Cl)c(S(=O)(=O)N2CCCCCC2)c1	KB-3-1 cytotox inconclusive, DT40 TDP1 CPT inconclusive, DT40 TDP1 no CPT 16µM, KB-V1 MDR tox inconclusive (no result: HT1080 IDH1KD tx, HT1080-NT tox)
c1ccc([C@@H]2CO2)cc1	none
O=C(Nc1cccc(F)c1)N1CCC2(CC1)CCN(C(=O)Oc1ccccc1)CC2	DT40 TDP1 CPT inconclusive, DT40 TDP1 no CPT 23.1µM (no result: HT1080 IDH1KD tx, KB-3-1 cytotox, HT1080-NT tox, KB-V1 MDR tox)
Nc1cccc2c(N)cccc12	DT40 TDP1 CPT 21.7µM, DT40 TDP1 no CPT 24.3µM (no result: HT1080 IDH1KD tx, KB-3-1 cytotox, HT1080-NT tox, KB-V1 MDR tox)
O=[N+]([O-])c1ccc(F)c([N+](=O)[O-])c1	DT40 TDP1 no CPT inconclusive (no result: HT1080 IDH1KD tx, KB-3-1 cytotox, HT1080-NT tox, KB-V1 MDR tox)
Cc1cccc(N2C(=O)CSC23C(=O)N(CC(=O)Nc2cccc(Cl)c2)c2ccccc23)c1 (stereo not given)	KB-3-1 cytotox inconclusive, DT40 TDP1 CPT 23.1µM, DT40 TDP1 no CPT 16.4µM (no result: HT1080 IDH1KD tx, HT1080-NT tox)
CC(=O)OC1CC[C@@]2(C)C3CC[C@]4(C)C(=O)CCC4C3CC[C@H]2C1 (stereo not given in full)	DT40 TDP1 CPT inconclusive (no result: HT1080 IDH1KD tx, KB-3-1 cytotox, HT1080-NT tox, KB-V1 MDR tox)
N=C1c2ccccc2CN1NC(=O)c1ccco1	KB-3-1 cytotox inconclusive
